Laboratory results reported in PubChem BioAssay (NCI).
The panel holds about 83,000 compounds, 20% with a hit somewhere; the sample as a whole holds those more often.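 Activity criterion: percent growth below 10, measured after cells in 96-well plates were exposed to a single compound concentration for 48 hours.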 Activity calls are given as the source filed them.

What was measured:
Test in all cases: NCI-60 one-dose screen, 48 h (100 = growth as untreated, 0 = no growth, -100 = all killed)
Conditions in all cases: 10 µM unless noted
NCI-H226 lung = test system: NCI-H226 lung
NCI-H322M lung = test system: NCI-H322M lung
HOP-62 NSCLC = test system: HOP-62 NSCLC
NCI-H460 lung = test system: NCI-H460 lung
HOP-92 NSCLC = test system: HOP-92 NSCLC
NCI-H522 lung = test system: NCI-H522 lung
786-0 renal = test system: 786-0 renal
COLO 205 colon = test system: COLO 205 colon
A549/ATCC NSCLC = test system: A549/ATCC NSCLC

Measured: growth

CCOC(=S)S[C@H]1C[C@@H]2[C@H](CC[C@]3(C)C(=O)CC[C@@H]23)[C@@]2(C)CCC(=O)C=C12
inactive: NCI-H226 lung 106% | NCI-H322M lung 102% | HOP-62 NSCLC 112% | NCI-H460 lung 105% | HOP-92 NSCLC 117% | NCI-H522 lung 95.6% | 786-0 renal 102% | COLO 205 colon 115%

NC(=O)c1c(Br)n(C2OC(CO)C(O)C2O)c2ncnc(N)c12 (centres undefined)
active: HOP-92 NSCLC 3.71% | NCI-H522 lung -18.7% | COLO 205 colon -12.9%
inactive: NCI-H226 lung 54.1% | NCI-H322M lung 21.7% | HOP-62 NSCLC 12% | NCI-H460 lung 11.8% | A549/ATCC NSCLC 12.9% | 786-0 renal 25.9%

CC[C@H](C)[C@H](NC(=O)[C@H]1CCCCN1C)C(=O)N(C)[C@H](C[C@@H](OC(C)=O)c1nc(C(=O)N[C@@H](Cc2ccccc2)C[C@H](C)C(=O)OC)cs1)C(C)C
active: HOP-92 NSCLC -0.123% | NCI-H522 lung -19.8% | A549/ATCC NSCLC 8.91% | COLO 205 colon -39.7%
inactive: NCI-H226 lung 12.6% | NCI-H322M lung 49.3% | HOP-62 NSCLC 20.6% | NCI-H460 lung 14.6% | 786-0 renal 11.8%

CC[C@H](C)[C@H](NC(=O)c1nccn1C)C(=O)N(C)[C@H](C[C@@H](OC(C)=O)c1nc(C(=O)N[C@@H](Cc2ccccc2)C[C@H](C)C(=O)OC)cs1)C(C)C
active: NCI-H460 lung 9.82% | NCI-H522 lung -26.7% | COLO 205 colon -12.8%
inactive: NCI-H226 lung 37.1% | NCI-H322M lung 43.9% | HOP-62 NSCLC 16.6% | HOP-92 NSCLC 29.9% | A549/ATCC NSCLC 25.2% | 786-0 renal 30.8%

Fc1ccc(C2=CCNCC2)cc1
inactive: NCI-H226 lung 86.6% | HOP-62 NSCLC 112% | NCI-H460 lung 99.5% | HOP-92 NSCLC 119% | NCI-H522 lung 63.1% | A549/ATCC NSCLC 113% | 786-0 renal 78.8% | COLO 205 colon 103%

COC(=O)[C@@H](C)C[C@H](Cc1ccccc1)NC(=O)c1nc([C@@H](C[C@H](C(C)C)N(C)C(=O)[C@@H](NC(=O)[C@H]2CCCCN2C)C(C)C)OC(C)=O)sc1C
inactive: NCI-H226 lung 61.4% | NCI-H322M lung 36.3% | HOP-62 NSCLC 32.1% | A549/ATCC NSCLC 10.6%
active: NCI-H460 lung 4.31% | HOP-92 NSCLC 3.74% | NCI-H522 lung -12.8% | 786-0 renal 4.94% | COLO 205 colon -36.5%

C/C(Cc1ccc(Cl)cc1)=C(\c1ccc(OCCN2CCOCC2)cc1)c1ccc(OC(=O)Cc2ccccc2)cc1
inactive: NCI-H226 lung 101% | NCI-H322M lung 83% | HOP-62 NSCLC 102% | NCI-H460 lung 95.8% | HOP-92 NSCLC 77.2% | NCI-H522 lung 69.7% | A549/ATCC NSCLC 78.9% | 786-0 renal 92.6% | COLO 205 colon 99.8%

C[C@@]1(CCCCCCCCCc2ccc(O)cc2)C[C@]2(C)OC(=O)C[C@@H]2OO1
inactive: NCI-H226 lung 102% | NCI-H322M lung 105% | HOP-62 NSCLC 104% | NCI-H460 lung 108% | HOP-92 NSCLC 82.7% | NCI-H522 lung 90% | A549/ATCC NSCLC 99.4% | 786-0 renal 80.2% | COLO 205 colon 124%

CC[C@H](NC(=O)[C@H]1CCCCN1C)C(=O)N(C)[C@H](C[C@@H](OC(C)=O)c1nc(C(=O)N[C@@H](Cc2ccccc2)C[C@H](C)C(=O)O)cs1)C(C)C
active: NCI-H460 lung 2.71% | NCI-H522 lung -19.9% | COLO 205 colon -54.5%
inactive: NCI-H226 lung 65.7% | NCI-H322M lung 46.6% | HOP-62 NSCLC 25.4% | HOP-92 NSCLC 46% | A549/ATCC NSCLC 10.4% | 786-0 renal 10.8%

NC(=Nc1ccccc1)N[N+](=O)[O-]
inactive: NCI-H226 lung 90.1% | NCI-H322M lung 109% | HOP-62 NSCLC 104% | NCI-H460 lung 105% | HOP-92 NSCLC 118% | NCI-H522 lung 115% | A549/ATCC NSCLC 107% | 786-0 renal 113% | COLO 205 colon 107%

COc1cc2c(c(OC)c1OC)-c1ccc([O-])c(=O)cc1[C@@H](NC(C)=O)CC2.COc1cc2c(c(OC)c1OC)-c1ccc([O-])c(=O)cc1[C@@H](NC(C)=O)CC2.[Cu+2]
active: NCI-H460 lung 5.2% | HOP-92 NSCLC 9.89% | NCI-H522 lung -24.5% | COLO 205 colon 9.04%
inactive: NCI-H226 lung 37.8% | NCI-H322M lung 57% | HOP-62 NSCLC 27.4% | A549/ATCC NSCLC 45.1% | 786-0 renal 43%

Nc1ccc2c(c1)Cc1cc(Br)ccc1-2
inactive: NCI-H226 lung 95.4% | NCI-H322M lung 105% | HOP-62 NSCLC 101% | NCI-H460 lung 104% | HOP-92 NSCLC 78% | NCI-H522 lung 107% | A549/ATCC NSCLC 100% | 786-0 renal 108% | COLO 205 colon 117%

Clc1ccc(COC(Cn2ccnc2)c2ccc(Cl)cc2Cl)cc1 (centres undefined)
inactive: NCI-H226 lung 70.2% | NCI-H322M lung 84.9% | HOP-62 NSCLC 75.1% | NCI-H460 lung 33.2% | HOP-92 NSCLC 26% | NCI-H522 lung 36.4% | A549/ATCC NSCLC 51.7% | 786-0 renal 68.5% | COLO 205 colon 68.8%

CCC(O)(CN)c1ccccc1 (centres undefined)
inactive: NCI-H226 lung 92.4% | NCI-H322M lung 102% | HOP-62 NSCLC 97.3% | NCI-H460 lung 107% | HOP-92 NSCLC 93.1% | NCI-H522 lung 79.2% | A549/ATCC NSCLC 86.6% | 786-0 renal 97.8% | COLO 205 colon 102%
